Laboratory results published in PubChem BioAssay (NCI).
The panel holds about 83,000 compounds, 20% with a hit somewhere; the sample as a whole holds those more often.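 How to read the values: 0–100, growth inhibition (40 = 60% inhibited); 0, no net growth; -100 to 0, cell death (-40 = 40% of starting cells died; -100 = all dead).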 Values without a mark were called inactive. The source made the active and inactive calls. How the source made its calls: active means growth percent below 10; inactive means the rest.

Experiments:
Assay in all cases: NCI-60 one-dose screen, 48 h (100 = growth as untreated, 0 = no growth, -100 = all killed)
Details in all cases: 10 µM
[1] = system: SK-MEL-2 melanoma
[2] = system: EKVX NSCLC
[3] = system: SN12C renal
[4] = system: UO-31 renal
[5] = system: TK-10 renal
[6] = system: ACHN renal
[7] = system: A498 renal
[8] = system: CCRF-CEM leukemia
[9] = system: MOLT-4 leukemia

Row | Compound | growth [1] | growth [2] | growth [3] | growth [4] | growth [5] | growth [6] | growth [7] | growth [8] | growth [9]
1 | Nc1ncnc2c1ncn2C1(CO)OCC(O)C(O)C1O (stereo not given) | 93.5% | 100% | 103% | 87.9% | 87.3% | 107% | 108% | 101% | 105%
2 | O=C1c2ccccc2C(=O)c2c1ccc1c(=O)n(-c3ccccc3C(F)(F)F)nnc21 | 56.5% | 36.3% | 5.97% (active) | 22.6% | 54.8% | 23.6% | 82% | 15% | 7.06% (active)
3 | O=C(CN(C1CCCCC1)C1CCCCC1)Nc1ccc(S(=O)(=O)c2ccc(NC(=O)CN(C3CCCCC3)C3CCCCC3)cc2)cc1 | -35.4% (active) | -43.6% (active) | 30.6% | 10.2% | 56.1% | -33% (active) | 89.4% | -59.7% (active) | -25.2% (active)
4 | COc1cc2nc(SCC(=O)Nc3cc(OC)c(OC)c(OC)c3)n(Cc3ccccc3)c(=O)c2cc1OC | 45.4% | 75.5% | 69.1% | 48.9% | -12.5% (active) | 66.1% | -8.93% (active) |  | 
5 | O=C(NCCCNS(=O)(=O)c1ccc(Cl)cc1)Nc1ccc(-n2cc(-c3ccncc3)c(-c3ccc(Cl)c(O)c3)n2)cc1 | 43.4% | 61.7% | 46.1% | 40.9% | 62.5% | 26.4% | 50.1% | 23.5% | 15.6%
6 | COc1cc(-c2nn(-c3cccc(NC(=O)NCCNC(=O)c4cccc(C(F)(F)F)c4)c3)cc2-c2ccncc2)ccc1Cl | 21.5% | 60.1% | 75.2% | 62.1% | 90% | 48.4% | 33% | 20.6% | 27.3%
7 | Cc1cc(=O)n2nnc3cc(Cl)c(Cl)cc3n12 | 102% | 92.6% | 107% | 81.3% | 102% | 90.2% | 138% | 23.1% | 
8 | Cc1c(Cl)cccc1NC(=O)CCCl | 103% | 106% | 95.8% | 86.6% | 89.3% | 108% | 108% | 84.7% | 85.3%
9 | C1CN(CC2CCC(CN3CCOCC3)O2)CCO1 (stereo not given) | 107% | 100% | 106% | 93.6% | 95.8% | 38.9% | 117% | 50.4% | 
10 | COc1cc(-c2nn(-c3cccc(NC(=O)CN4CCOCC4)c3)cc2-c2cccnc2)ccc1Cl | 82.1% | 95.8% | 85.4% | 68.6% | 125% | 87.6% | 93.3% | 70.9% | 74.3%
11 | CCOC(=O)c1cc(C(=O)c2ccc(F)cc2F)n2ccccc12 | 91.2% | 99.7% | 95.9% | 72.3% | 115% | 97.1% | 87.9% | 84.7% | 87%
12 | COc1cc(-c2nn(-c3ccc(NC(=O)NCCCNC(=O)c4ccccc4)cc3)cc2-c2ccncc2)ccc1Cl | 18% | 51.4% | 54.5% | 29.6% | 59.3% | 23.7% | 12.7% | 14.5% | 23.5%
13 | C=CCn1c(SCC(=O)Nc2ccc(C(=O)/C=C/c3cc(OC)c(OC)c(OC)c3)cc2)nnc1-c1cc(-c2ccc(Cl)cc2)nc2ccccc12 | 103% | 86.4% | 86.8% | 57.1% | 113% | 86.1% | 80.6% |  | 52.6%
14 | Cc1cc(SCc2ccccc2)nc(N)n1 | 119% | 96.7% | 92.5% | 98.1% | 107% |  | 89.4% | 88.1% | 98.5%
15 | CC(=O)OC/C=C(/C)C[P+](c1ccccc1)(c1ccccc1)c1ccccc1 | 83.8% | 82.4% | 51.5% | 61.1% | 70.6% | 70% | 81.9% | 52.7% | 78.2%
16 | COc1cc(NC(=O)Nc2cnc(Nc3ccc(N4CCOCC4)cc3)nc2Oc2cccc(OC)c2)cc(OC)c1 | 40% | 66.5% | 43.3% | 6.12% (active) | 54.7% | 32.8% | 39.1% |  | 61.3%
17 | CCOC(=O)c1cc(C(=O)c2cc(OC)c(OC)c(OC)c2)n2c1ccc1c3cccnc3ccc12 | 40.6% | 93.3% | 78.7% | 69% | 85.3% | 76.2% | 60.6% | 62.7% | 31.4%
18 | Cc1cc(CCNC=O)c(C)c2c1sc1ccccc12 | 109% | 56.6% | 79.7% | 91.2% | 94.4% | 99.8% | 72.8% | 84% | 94.5%
19 | CN(C)CCCOc1ccc(OCCCN(C)C)c2c1C(=O)c1ccccc1C2=O | -53.4% (active) | 13.6% | 6.55% (active) | 62.7% | -6.02% (active) | 10.8% | -31.9% (active) | 2.78% (active) | 5.64% (active)
20 | CCOC(=O)C1C(C(=O)OCC)C2C(=O)C3C(C(=O)OCC)C(C(=O)OCC)C3C(=O)C12 (stereo not given) | 115% | 96.3% | 94.2% | 94.8% | 112% | 98.8% | 102% | 102% | 106%
21 | CCN(CC)CCCOc1cccc2c1C(=O)c1cccc(OCCCN(CC)CC)c1C2=O | 42.1% | 54.5% | 31.2% | 16% | 38.8% | 22.7% | 46.4% | 25% | 4.98% (active)
22 | CCN1CCN(CCC(=O)Nc2cccc(-n3cc(-c4ccncc4)c(-c4ccc(Cl)c(OC)c4)n3)c2)CC1 | -19.5% (active) | 54.5% | 38.8% | 34.6% | 44.7% | 37.2% | -14.1% (active) | 1.32% (active) | 2.89% (active)
23 | C=CCn1c(SCC(=O)Nc2ccc(C(=O)/C=C/c3ccc(OC)cc3)cc2)nnc1-c1ccc(OC)c(OC)c1 | 89.3% | 107% | 73.1% | 65.8% | 110% | 94.9% | 92.8% |  | 49.7%
24 | CCOC(=O)c1cc(C(=O)c2cc(OC)cc(OC)c2)n2nc(C)ccc12 | 15.9% | 75.5% | 58.1% | 44.9% | 65% | 60.5% | -1.92% (active) | 13.7% | 29.5%
25 | CCOC(=O)c1cc(C(=O)c2ccc(OC)c(OC)c2)n2ccncc12 | 96% | 106% | 102% | 71.3% | 123% | 88.1% | 94.6% | 101% | 94.2%
26 | CN(C)CCCOc1ccccc1NC1=C(Cl)C(=O)C(Nc2ccccc2OCCCN(C)C)=C(Cl)C1=O | -63.8% (active) | -82% (active) | -86.7% (active) | -99% (active) | -98.3% (active) | -98% (active) | 65.1% | -16.5% (active) | -33.8% (active)
27 | O=C(CC(CC(=O)c1ccccc1)c1ccccc1O)c1ccccc1 | 91.3% | 95% | 96.2% | 78.4% | 98.6% | 99.3% | 97.5% | 98.6% | 105%
28 | S=c1cnc2ccccc2[nH]1 | 95.6% | 107% | 104% | 76.6% | 112% | 101% | 99% | 103% | 91.7%
29 | Cc1c2cnccc2c(C)c2c1c1cc(O)ccc1n2C(C)C | -14.4% (active) | 9.67% (active) | -6.79% (active) | -3.92% (active) | 56.2% | -1.61% (active) |  |  | -4.53% (active)
30 | CN(C)CCC1(c2ccccc2)CCN(C)C1=O (stereo not given) | 95.4% | 110% | 103% | 87.4% | 112% | 102% | 94.1% | 103% | 95.6%
